# Measles CPE – compounds protecting cells from measles virus cytopathic effect, primary screen, measles RdRp inhibitor project, single point, MLSMR library, absorbance | 1.5% of 140,000 active | protection (pct of control), % at 4 µM | Measles virus-infected cells, CPE protection; in the data active = protection mostly above about 24%, no sharp cut-off; inactive = mostly below about 26%
# MT1-MMP txn act – MT1-MMP promoter reporter activation – cell-based, luciferase luminescence, primary screen; 0.16% of 86,000 active; AID 750, 2007; activation factor at 10 µM; HT1080 MT1-MMP promoter luciferase reporter, overnight; stronger effect = higher value;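 active = activation factor of at least 2 for MT1-MMP transcription at 10 µM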
# PostGolgi yeast – phenotypic screen on post-Golgi transport, primary screen. post-Golgi transport phenotypic cell assay. inhibition, % at 10 µM. 0.9% of 98,000 active;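 note: yeast cells grown in 1536-well plates; yeast grown about 18 h at 30C before absorbance read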
# PostGolgi ctrl – growth inhibition of yeast control strain, primary screen, counter-screen for post-Golgi transport modulator project. efflux-deficient yeast background strain, growth absorbance A615, 16 h. inhibition, % at 10 µM. 5% of 98,000 active. AID 738, 2007
# Active calls of the source: *; / = no result given. The list is not random: actives were taken first. Their share in the collection is about 5.3%. Cut-off read from the data, not from the text of the source, unless noted: active = inhibition above about 30%; inactive = the rest.
SMILES,Measles CPE,MT1-MMP txn act,PostGolgi yeast,PostGolgi ctrl
O=c1oc2ccccc2n1CSc1nc2ccccc2s1,16,2.1*,-10,18
CN(Cc1ccccc1)Cc1nc2c(c(=O)n(C)c(=O)n2C)n1Cc1ccc(Cl)cc1,24,1.2,1,31*
O=c1c2ccccc2n(Cc2cccc(F)c2)c(=O)n1C1CCCC1,15,1.2,10,40*
COCCNC(=O)CSc1nc2cc(OC)c(OC)cc2c(=O)n1Cc1ccc(OC)cc1,11,1.1,5,46*
COc1ccc(-c2noc(-c3ccccc3C(=O)NCc3ccco3)n2)cc1,14,1.1,-8,19
COc1ccc(C)cc1NC(=O)C1CC(=O)N(Cc2ccco2)C1 (centres undefined),5,1.1,7,5
Cc1noc(C)c1COC(=O)c1ccccc1Sc1ccccc1C#N,7,1.2,-8,30*
Nc1nc2ccc([N+](=O)[O-])c(N)c2s1,2,/,-20,-1
Cc1nc2cc(-c3ccccc3)nn2c(C)c1CCC(=O)N1CCN(c2ccccc2)CC1,6,/,0,45*
Cc1cc(C)n(CCn2nc(C)cc2C)n1,18,1.2,-2,37*
C[C@@]1(C(NC(=O)Cc2ccc(C(F)(F)F)cc2)c2ccc(-c3ccccc3)cc2)C[C@H]1C1CCCCC1 (some centres undefined),/,1.2,/,/
O=S(=O)(NCCSc1ccc(Cl)cc1)c1ccc2c(c1)OCCO2,8,1.1,-3,31*
Cc1cc(Cl)ccc1OC(C)C(=O)Nc1ccc(S(=O)(=O)Nc2cnc3ccccc3n2)cc1 (centres undefined),11,/,27,35*
O=C(CCCn1c(=S)[nH]c2cc3c(cc2c1=O)OCO3)N1CCN(c2ncccn2)CC1,5,1.1,10,43*
CCS(=O)(=O)N1CCCC(C(=O)NCc2ccccc2Cl)C1 (centres undefined),6,1.1,0,0
Cc1cc2c3c(c1)C1(C(=O)N3C(C)(C)CC2C)C(C#N)=C(N)OC2=C1C(=O)CC(C)(C)C2 (centres undefined),16,1.3,/,/
O=C1OC(OC2CCCCC2)(c2ccccc2)c2ccccc21 (centres undefined),3,/,6,39*
Cc1ccc(CC(=O)Nc2ccc(F)c([N+](=O)[O-])c2)cc1,35*,/,/,/
O=C(Nc1ccc(CN2CCOCC2)cc1)c1ccc(-c2cc(Cl)ccc2Cl)o1,14,1,73*,65*
OC(CSc1c(Cl)cccc1Cl)CN1CCN(c2ccc(F)cc2)CC1 (centres undefined),26,/,20,37*
Cc1cc(C)nc(NC(=O)/C=C/c2ccc(Cl)cc2Cl)c1,5,/,12,57*
Cn1c(=O)c2nc(NCc3ccccc3)cnc2n(C)c1=O,5,1,35*,-1
COC(=O)c1cc2c(-c3ccccc3)cc3ccccn3c-2c1C(=O)OC,79*,/,6,43*
N#CCSCC(=O)Nc1ccc(F)cc1,54*,1.1,10,-2
Cc1ccc2nc(-c3ccncc3)cc(-c3ccccc3)c2c1,3,/,7,42*
SMILES,Measles CPE,MT1-MMP txn act,PostGolgi yeast,PostGolgi ctrl
COc1ccc2c(c1)SCCC2=O,34*,/,1,1
CCn1nc2cc(C(=O)NCCc3cccs3)ccc2c1OC,8,/,0,14
CCC(C)(C(=O)NC1CCCCC1)N(C(=O)Cc1cccs1)c1ccccc1 (centres undefined),2,/,/,/
COC(=O)[C@@]1(Cc2ccc(OC)cc2)[C@H]2c3cc(C(=O)N4CCCC4)n(Cc4ccc(C)c(F)c4F)c3C[C@H]2CN1C(=O)c1ccccc1,/,1,/,/
OC1CCCN(c2c3c(nc4cc(-c5cccc(Cl)c5)nn24)CCC3)C1 (centres undefined),24,1,22,96*
Cc1cccc(NC(NC(=O)c2ccccn2)C(Cl)(Cl)Cl)c1 (centres undefined),39*,/,/,/
O=C(NNc1c(Cl)cc(Cl)cc1Cl)C1CCC1,15,/,/,/
COc1ccc(-c2ccc(=O)n(CC(=O)NCc3ccco3)n2)cc1,7,1,-1,12
O=C(CCl)N(c1ccccc1)c1c[nH]c2ccccc12,4,0.2,17,18
FC(F)Sc1ccc(NC(=S)NC2CCCCC2)cc1,8,1.4,-5,8
O=C(NCc1ccccc1)NC1CCCCC1,6,1.3,10,-1
CC1CC1C(=O)Nc1nc(-c2cccs2)c(-c2cccs2)s1 (centres undefined),17,/,/,/
Cn1c(SCc2ccccc2)nnc1-c1ccncc1,4,1.2,17,10
Cc1ccc(C(=O)OCn2ncc(Cl)c(Cl)c2=O)cc1,1,/,93*,49*
Nc1nc(CN2CCN(c3cccc(Cl)c3)CC2)nc(N2CCCc3ccccc32)n1,11,0.9,4,42*
c1ccc(-c2nc(NCc3cccnc3)c3ccccc3n2)cc1,2,/,9,9
Cc1ccc(S(=O)(=O)/C(C#N)=C/c2c(N3CCN(C)CC3)nc3ccccn3c2=O)cc1,9,1.2,5,4
O=C(c1ccc(F)cc1)N1CCN(c2cc(=O)[nH]nc2-c2ccccc2)CC1,39*,/,-5,1
COc1ccc(C)cc1S(=O)(=O)Nc1cccc(Cl)c1,10,/,-4,43*
[O-][n+]1cccc2ncc3cscc3c21,5,/,/,/
CCCCNC(=O)C1C2C=CC(C2)C1C(=O)O (centres undefined),38*,/,/,/
CCOC(=O)c1c(NC(=O)c2nn(CC)cc2Br)c(C#N)nn1-c1ccccc1,29,1.1,-3,23
COCCn1c(=S)[nH]c2cc(C(=O)N3CCC(C(N)=O)(N4CCCCC4)CC3)ccc2c1=O,11,1.1,1,7
Cc1c(NC(=O)C(C)OC(=O)[C@@H](NC(=O)c2ccccc2)C(C)C)c(=O)n(-c2ccccc2)n1C (some centres undefined),5,1.1,-4,31*
Cc1ccccc1OCCCC(=O)NCc1ccco1,11,/,0,1
SMILES,Measles CPE,MT1-MMP txn act,PostGolgi yeast,PostGolgi ctrl
COc1ccc(S(=O)(=O)NCc2ccccn2)cc1,10,1.1,-6,-6
O=C(c1ccccc1)N(C1=NCCCCS1)c1ccccc1,3,/,/,/
O=[N+]([O-])c1cnc(N2CCCCC2)c([N+](=O)[O-])c1,17,/,/,/
CC1(C(=O)NC23CC4CC(CC(C4)C2)C3)CC1(Cl)Cl (centres undefined),5,/,-1,34*
O=C(Nc1nc(-c2nc3ccccc3s2)cs1)C1CC1,6,1.6,4,18
CC(C)(C)NC(=O)NC(=O)COC(=O)Cc1coc2ccc3ccccc3c12,18,/,/,/
O=C(CN1CCN(C(c2ccccc2)c2ccccc2)CC1)NC(=O)NCc1ccco1,14,1.2,5,36*
O=C(Oc1ccc2ccccc2c1Cl)N1CCCC1,11,1.2,-9,7
CCCCN(CCCC)CC(O)COc1ccccc1Br (centres undefined),5,/,/,/
O=C(N/N=C/c1ccc([N+](=O)[O-])s1)c1cccnc1,41,/,/,/

# High-throughput results deposited in PubChem by several laboratories.
